The values that follow come from PubChem BioAssay (NCATS).

Inconclusive results are not listed. The source made the active and inactive calls. Calls follow the shape of the dose curve; as a rule, active = well fitted cell-killing curve with a large enough effect; inconclusive = small, poorly fitted or top-dose-only effect; inactive = no such curve, though single readings can be large or run the other way.
Potency is read from the fitted curve at half-maximal effect.

The first assay is described as follows: qHTS of pediatric cancer cell lines to identify multiple opportunities for drug repurposing: Primary screen for SJ-GBM2 cells (AID 1347091).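 As to activity change, negative = cytotoxic: plate controls were DMSO neutral control for no effect and bortezomib for full effect.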 The note with it: SJ-GBM2 viability, CellTiter-Glo luminescence, 48 h; series mostly up to 46 µM; activity change, negative = cytotoxic: at the top concentration. In outline: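 Eight- or eleven-point concentration series, 48 h treatment at 37 degrees C in growth media; readout CellTiter-Glo luminescence. Potency and efficacy were taken from the concentration-response curves.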
For orientation: qHTS replaces the single test concentration by a dilution series.
For the compound `c1ccc(-c2nc[nH]c2-c2ccccc2)cc1`, the “activity change, negative = cytotoxic” value was 3.7% (inactive).
Still for that read-out and setting: the same measure for `COc1ccc(CN(CCN(C)C)c2ncccn2)cc1`: 1.95% (inactive); for `C[N+]1(CC2COC(c3ccccc3)(C3CCCCC3)O2)CCCCC1` (configuration not stated): 4.49% (inactive); for `CCCCCCCCCCCCCCCC(=O)O`: 16.4% (inactive).
The same measure, in the same setting: the same measure for `CN1CCN(c2cc3c(cc2F)c(=O)c(C(=O)O)cn3-c2ccc(F)cc2)CC1`: 73.7% (inactive); for `O=C(O)P(=O)(O)O`: 17.5% (inactive); for `FC(F)(F)C(F)(F)C(F)(F)C(F)(F)C(F)(F)C(F)(F)C(F)(F)C(F)(F)Br`: 20.4% (inactive).
The same measure, in the same setting: the result for `Cc1ccc(O)c([C@H](CCN(C(C)C)C(C)C)c2ccccc2)c1` reads -3.91% (inactive); that for `Cl/C(=C\n1cncn1)c1ccc(Cl)cc1Cl`, -1.73% (inactive); that for `CC(C)(C)NCC(O)COc1cccc2c1C[C@H](O)[C@H](O)C2` (some centres not stated), 7.15% (inactive).
Take `Oc1c(Cl)cc(Cl)c(Cl)c1Cc1c(O)c(Cl)cc(Cl)c1Cl`: the Potency is 4.22 µM (active).
As to `CC(=O)O[C@]1(C(C)=O)CC[C@H]2[C@@H]3C=C(C)C4=CC(=O)CC[C@]4(C)[C@H]3CC[C@@]21C`, the “activity change, negative = cytotoxic” value was 2.36% (inactive).
For the compound `Clc1cccc(C(c2ccc3nc[nH]c3c2)n2ccnc2)c1` (configuration not stated), the “activity change, negative = cytotoxic” value is 12.4% (inactive).
`Cc1cc2c(OCC(CNC(C)(C)C)OC(=O)c3ccccc3)cccc2[nH]1` (configuration not stated): the “activity change, negative = cytotoxic” value was 13.7% (inactive).
On the same count and under the same terms, the result for `CCCCCCCCCCCCCC(=O)OC(C)C` reads 17.9% (inactive).
Take `Cc1ccc(-c2ncc(Cl)cc2-c2ccc(S(C)(=O)=O)cc2)cn1`: the “activity change, negative = cytotoxic” value is 26.2% (inactive).
As to `CCOc1ccc(NC(C)=O)cc1`, the “activity change, negative = cytotoxic” value is -6.12% (inactive).
In the case of `COc1ccccc1N1CCN(CCCCNC(=O)c2ccc(-c3ccc(C(C)=O)cc3)cc2)CC1`, the “activity change, negative = cytotoxic” value was -5.44% (inactive).
In the case of `COc1ccc2c(c1)c1c3n2CCN(C)C3=NCC1`, the “activity change, negative = cytotoxic” value was -0.68% (inactive).

Another assay in a line: qHTS of pediatric cancer cell lines to identify multiple opportunities for drug repurposing: Primary screen for A673 cells (AID 1347092). Also: nearly all actives have a fitted effect of over 45% in size. As to activity change, negative = cytotoxic: % is scaled to controls: 0 for no effect and ±100 for the full control effect. The note with it: A673 Ewing sarcoma viability, CellTiter-Glo ATP luminescence, 48 h; series mostly up to 46 µM; activity change, negative = cytotoxic: at the top concentration. In short, it runs like this:
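Cell viability of A673 measured by CellTiter-Glo ATP luminescence after 48 hours compound exposure. Dilution series spanned 0.78 nM to 46 µM (MIPE, 11-point) or 0.59 nM to 46 µM (NPC, 8-point); bortezomib 2.3 uM positive control.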
With `CC(=O)O[C@]1(C(C)=O)CC[C@H]2[C@@H]3C=C(Cl)C4=CC(=O)CC[C@]4(C)[C@H]3CC[C@@]21C`, the “activity change, negative = cytotoxic” value was -24.7% (inactive).
On to `OC(C#CCN1CCCC1)(c1ccccc1)c1ccccc1`, for which the “activity change, negative = cytotoxic” value was -4.02% (inactive).
On the same count and under the same terms, the same measure for `CC(=O)Nc1ccc(OCC(O)CNC(C)C)cc1` (configuration not stated): 12.3% (inactive).
Same read-out and setting: the same measure for `CCCc1ncc(C[n+]2ccccc2C)c(N)n1`: -13.7% (inactive); for `CCN(CC)CCOC(=O)C1(c2ccccc2)CCCC1`: -3.48% (inactive).
Still for that read-out and setting: the same measure for `CCCCc1cc2ccccc2c(OCCN(C)C)n1`: -28.9% (inactive); for `C#C[C@]1(O)CC[C@H]2[C@@H]3[C@H](C)CC4=C(CCC(=O)C4)[C@H]3CC[C@@]21C`: -26.1% (inactive); for `CCN(CC)CCOC(=O)C(Cc1cccc2ccccc12)CC1CCCO1` (configuration not stated): -23.5% (inactive).
For `N#CCC(=O)NN`, the “activity change, negative = cytotoxic” value is 14.8% (inactive).
In the case of `CC(C)(C)CC(C)(C)c1ccc(O)c(-n2nc3ccccc3n2)c1`, the “activity change, negative = cytotoxic” value is -15.1% (inactive).
Consider `CO[C@H]1C=CO[C@@]2(C)Oc3c(C)c(O)c4c(O)c(c(/C=N/N5CCN(C)CC5)c(O)c4c3C2=O)NC(=O)/C(C)=C\C=C[C@H](C)[C@H](O)[C@@H](C)[C@@H](O)[C@@H](C)[C@H](OC(C)=O)[C@@H]1C`, for which the “activity change, negative = cytotoxic” value was -27% (inactive).
Still for that read-out and setting: the result for `Cc1cccc(C)c1NC(=O)CN1CCCCCC1` reads 6.74% (inactive); that for `Cn1c(=O)c2[nH]c(Br)nc2n(C)c1=O`, -7.54% (inactive).
On the same count and under the same terms, the same measure for `c1ccc(-c2nc[nH]c2-c2ccccc2)cc1`: -3.29% (inactive).
The same measure, in the same setting: the result for `COc1ccc(CN(CCN(C)C)c2ncccn2)cc1` reads -11.9% (inactive); that for `C[N+]1(CC2COC(c3ccccc3)(C3CCCCC3)O2)CCCCC1` (configuration not stated), -11.7% (inactive); that for `CCCCCCCCCCCCCCCC(=O)O`, 11.4% (inactive).
For `O=C(O)P(=O)(O)O`, the “activity change, negative = cytotoxic” value was 3.68% (inactive).
The same measure, in the same setting: the result for `FC(F)(F)C(F)(F)C(F)(F)C(F)(F)C(F)(F)C(F)(F)C(F)(F)C(F)(F)Br` reads 9.11% (inactive).
Still for that read-out and setting: the result for `Cc1ccc(O)c([C@H](CCN(C(C)C)C(C)C)c2ccccc2)c1` reads -21.6% (inactive).
Still for that read-out and setting: the same measure for `Cl/C(=C\n1cncn1)c1ccc(Cl)cc1Cl`: -8.4% (inactive); for `CC(C)(C)NCC(O)COc1cccc2c1C[C@H](O)[C@H](O)C2` (some centres not stated): 17.9% (inactive).
`Oc1c(Cl)cc(Cl)c(Cl)c1Cc1c(O)c(Cl)cc(Cl)c1Cl`: the Potency is 21.1 µM (active).
`CC(=O)O[C@]1(C(C)=O)CC[C@H]2[C@@H]3C=C(C)C4=CC(=O)CC[C@]4(C)[C@H]3CC[C@@]21C`: the “activity change, negative = cytotoxic” value is 12.1% (inactive).
The same measure, in the same setting: the same measure for `Clc1cccc(C(c2ccc3nc[nH]c3c2)n2ccnc2)c1` (configuration not stated): 2.88% (inactive).
Same read-out and setting: the same measure for `CCCCCCCCCCCCCC(=O)OC(C)C`: 13% (inactive); for `COc1ccccc1N1CCN(CCCCNC(=O)c2ccc(-c3ccc(C(C)=O)cc3)cc2)CC1`: -15.4% (inactive).
For the compound `COc1ccc2c(c1)c1c3n2CCN(C)C3=NCC1`, the “activity change, negative = cytotoxic” value is 10.9% (inactive).
